Results as given in PubChem BioAssay AID2242 (National Center for Advancing Translational Sciences (NCATS), 2010).
Where “and” joins values, the source holds several entries; their conditions need not be identical. Equal entries are not always repeated. Screen size: about 200,000 compounds; about 720 (0.36%) were called active. Not shown: some 8% with an inconclusive outcome. The call rests on the fitted dose curve; in most records, active means well fitted activation curve with a large enough effect; inconclusive means small, poorly fitted or top-dose-only effect, or effect the other way, or another doubt; inactive means flat fitted curve, though single readings scatter. The list shows a part of the results.

Target: Lysosomal alpha-glucosidase (Homo sapiens) (UniProt P10253)
Test: qHTS Assay for Activators of Human alpha-Glucosidase as a Potential Chaperone Treatment of Pompe Disease; further: nearly all actives have a fitted effect of over 80% in size
Settings: purified enzyme, 4-MU-alpha-glucoside fluorescence, 20 min; series mostly up to 76.9 µM
Outline: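 Fluorogenic assay, 4 nM enzyme, 400 uM 4-methylumbelliferyl-[…], pH 5.0 citrate/phosphate buffer with 0.005% Tween-20, compounds up to 77 uM, 20 min at room temperature. NaOH/glycine stop, Ex 365/Em 440 nm; AC50 from Hill fits.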
Potency means the concentration at half of the fitted maximal effect.

Potency, active:
C=CCn1c(-c2cccs2)nc2nc3ccccc3nc21 35.5 µM
O=C(NCCc1ccccc1)c1cnc2ccccn2c1=O 25.1 µM
Cc1ccc2nc3c(cc(C(=O)NCCCn4ccnc4)n3C)c(=O)n2c1 35.5 µM
O=c1c(-c2nc3ccccc3s2)cccn1Cc1ccc(Cl)c(Cl)c1 28.2 µM
Cc1cc(NCCCN2CCOCC2)n2c(nc3ccccc32)c1C#N 31.6 µM
O=C(O)C(=O)/C(=C\c1cccc(Cl)c1)c1ccc2ccccc2n1 28.2 µM
Cc1ccc(-c2cn3cccnc3n2)cc1 35.5 µM
Cc1cccc(S(=O)(=O)Nc2ccc(-c3nc4ccc(C)cc4s3)cc2)c1 31.6 µM
O=c1c(-c2nc3ccccc3s2)cccn1Cc1ccccc1 39.8 µM
CCC(C)n1c(-c2cccs2)nc2nc3ccccc3nc21 (stereo not drawn) 35.5 µM
CC(=O)Nc1cc2c(ccc3ccccc32)oc1=O 25.1 µM
Cc1cccc(-n2c3nc(=O)[nH]c(=O)c-3cc3c(C)nn(-c4ccccc4)c32)c1C 22.4 µM
O=C(O)c1cc2c(ccc3ccccc32)oc1=O 35.5 µM
COC(=O)C1=CN(Cc2ccc(OC)cc2)C=C(C(=O)OC)C1c1ccsc1 25.1 µM
CC(C)c1cc(NCCCN2CCOCC2)n2c(nc3ccccc32)c1C#N 31.6 µM
CC1(C)CN(c2ccc(-c3ccnc4ncnn34)cc2)C1=O 28.2 µM
COc1ccc(-c2c(C#N)c(N)nc3c2CCc2ccccc2-3)cc1OC 35.5 µM
Cc1cccn2c(=O)c3cc(C(=O)NCCCN4CCCC4=O)n(C)c3nc12 35.5 µM
CC(C)Cn1c(-c2cccs2)nc2nc3ccccc3nc21 35.5 µM
COc1cc(=O)n(C)c2cc(N(C)C)ccc12 31.6 µM
Cc1cccc(-n2c3nc(=O)[nH]c(=O)c-3cc3c(C)nn(-c4ccccc4)c32)c1 20 µM
FC(F)(F)Oc1ccc(-c2cn3cccnc3n2)cc1 35.5 µM
Cc1ccc(-n2c3nc(=O)[nH]c(=O)c-3cc3c(C)nn(-c4ccccc4)c32)c(C)c1 25.1 µM
CCOC(=O)c1cccc(-n2c(-c3ccc(OC)cc3)nc3nc4ccccc4nc32)c1 5.01 µM
COc1cc2nc(N(C)CCCNC(=O)C3CCCO3)nc(N)c2cc1OC (stereo not drawn) 35.5 µM
CCOC(=O)c1cc2c(ccc3ccccc32)oc1=O 35.5 µM
Cc1[nH]c2ccccc2c1C(O)CN1CCN(c2cccc(C(F)(F)F)c2)CC1 (stereo not drawn) 35.5 µM
CC(=O)Nc1cc2ccc(OC(C)=O)cc2oc1=O 35.5 µM
N=c1oc2cc(O)ccc2cc1C(=O)Nc1nc2ccccc2s1 35.5 µM
CC(OC(=O)c1cc2c(ccc3ccccc32)oc1=O)c1nc2ccccc2s1 (stereo not drawn) 28.2 µM
Nc1cc(C(=O)O)c(Oc2ccc(Cl)cc2Cl)cc1C(=O)O 35.5 µM
COc1ccc(-c2cn3cccnc3n2)cc1 35.5 µM
O=c1c(-c2nc3ccccc3s2)cccn1Cc1ccc(Cl)cc1 10 µM
COC(=O)C1=CN(Cc2ccc(OC)cc2)C=C(C(=O)OC)C1c1cccs1 25.1 µM
CCCn1c(-c2cccs2)nc2nc3ccccc3nc21 35.5 µM
COCCCn1cnc2oc3nc4ccccc4nc3c2c1=O 35.5 µM
Cc1ccc(Cn2cccc(-c3nc4ccccc4s3)c2=O)cc1 28.2 µM
N=c1oc2cc(O)ccc2cc1C(=O)Nc1ccccn1 35.5 µM
C=CCn1c(-c2ccc(OC)cc2)nc2nc3ccccc3nc21 35.5 µM
COc1cc2nc(N3CCN(C(=O)C4COc5ccccc5O4)CC3)nc(N)c2cc1OC (stereo not drawn) 39.8 µM
Cc1cccn2c(=O)c3cc(C(=O)N4CCN(C(=O)c5ccco5)CC4)n(C)c3nc12 35.5 µM
O=c1oc2cc(O)ccc2c2c1CCCC2 35.5 µM
N#Cc1c(C(F)(F)F)cc(-c2cccs2)nc1SCc1cccnc1 35.5 µM
COc1cc2nc(N3CCN(C(=O)C4CCCO4)CC3)nc(N)c2cc1OC (stereo not drawn) 35.5 µM and 39.8 µM
Cc1ccc(-c2cc(C(=O)NCCCn3ccnc3)c3ccccc3n2)s1 28.2 µM
CCc1cc2c3c(c(=O)oc2cc1O)CCCC3 28.2 µM
N#Cc1c(N)n(CCNC(=O)c2ccccc2)c2nc3ccccc3nc12 7.94 µM
CSc1nnc(-c2cc3c(s2)-c2ccccc2CC3)o1 35.5 µM
CC1=CN2C(=NC(=O)CC2(C)C(=O)N(CC(=O)NC2CCCC2)c2ccccc2C)C=C1 (stereo not drawn) 35.5 µM
O=C(c1cc2c(ccc3ccccc32)oc1=O)N1CCCC1 31.6 µM
Cc1ccc2c(c1)Cc1nc3ccccc3nc1-2 35.5 µM
CCC(C)NC(=O)CCC(=O)Nc1ccc2nc(N3CC(C)CC(C)C3)cc(C)c2c1 (stereo not drawn) 31.6 µM
COC(=O)Cc1c(C)c2ccc(OC(=O)c3ccccc3)cc2oc1=O 35.5 µM
CCn1cc(-c2ccnc3cc(C(=O)O)nn23)c(C)n1 39.8 µM
CCOc1ccccc1N=c1oc2cc(O)ccc2cc1C(=O)NCC1CCCO1 (stereo not drawn) 31.6 µM
O=C(O)C1C2C=CC(O2)C1C(=O)NCCCn1ccnc1 (stereo not drawn) 20 µM
O=C(O)c1cc(-c2cccs2)nc2cc3c(cc12)OCCO3 25.1 µM
C=CCn1c(N)c(C(=O)OCC(C)C)c2nc3ccccc3nc21 35.5 µM
CN(C)c1oc(-c2cccs2)nc1C#N 39.8 µM
Cc1ccc2nc(-c3ccc(NS(=O)(=O)c4ccc(F)c(F)c4)cc3)sc2c1 3.55 µM
CCCN(CCC)CCCNC(=O)c1cc2cc3ccc(OC)cc3nc2o1 28.2 µM
O=C(Nc1ccc(-c2nc3ccccc3[nH]2)cc1)c1cccc(N2C(=O)CCC2=O)c1 35.5 µM
Nc1ccc(-c2nc3ccc(N)cc3[nH]2)cc1 39.8 µM
